Screening results as filed in PubChem BioAssay.
CHX counter = counter-screen for Shiga toxin inhibitors: cycloheximide protein synthesis inhibition; AID 2314; max response, %; 300,000 tested, 12% active; cell reporter, cycloheximide protein synthesis inhibition counterscreen; in the data active means max response mostly above about 13%, no sharp cut-off; inactive means mostly below about 14%; further: read at 38.3 µM for the half of the compounds with a filed dose; 0% is about no effect
Pf growth 96h = P. falciparum growth inhibition at 96 hour, primary screen for plastid delayed-death inhibitors | P. falciparum luciferase reporter growth, 96 h | Potency, µM (series often up to 28.7 µM), without a hit: top-dose activity change, negative = inhibition, actives largely listed as inhibitors | 320,000 tested, 6.9% active; further: potency means the concentration at half of the fitted maximal effect; on the % scale 0 is the no-effect control and ±100 the full control effect
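Compounds incubated with erythrocytes infected by luciferase-expressing P. falciparum (2% hematocrit, 0.05% parasitemia final) for 96 hours, 37 C in 5% CO2. Growth inhibition scored as decreased luciferase luminescence.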
Shiga inhibitor = blocks Shiga toxin action in Vero cells. Vero cells, Shiga toxin protein synthesis inhibition reporter. inhibition, % at 38.7 µM. AID 2315. 290,000 tested, 9.2% active; in the data active means inhibition mostly above about 28%, no sharp cut-off; inactive means mostly below about 43%; further: 0% is about no effect
Pf growth 48h = inhibits P. falciparum growth in the first generation, 48 h. Potency, µM (highest dose often 28.7 µM), without a hit: top-dose activity change, negative = inhibition, hits mostly inhibitors. AID 504832. P. falciparum luciferase growth in erythrocytes, 48 h. 310,000 tested, 5.9% active; further: potency means the concentration at half of the fitted maximal effect; on the % scale 0 is the no-effect control and ±100 the full control effect
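Luciferase-expressing parasites in RBCs, 2% Hct / 0.1% parasitemia final; RPMI 1640 + 0.5% Albumax; 37 C, 5% CO2, one generation; luminescence read-out, lower signal = inhibition.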
HCV inh = blocks hepatitis C virus | Huh7.5.1 HCVcc-Cre infection, luciferase reporter, 44 h | Potency, µM (doses to about 41.8 µM), without a hit: at the top dose activity change, negative = inhibition, usual class: inhibitors | 340,000 tested, 3.4% active; further: potency means the concentration at half of the fitted maximal effect; on the % scale 0 is the no-effect control and ±100 the full control effect
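Cells seeded at 1,000/well and cultured 4 h, then compounds added followed by HCVcc-Cre virus (~0.5 moi). After 44 h further culture, luciferase substrate was added, plates held 15 min at room temperature, and luminescence read for 15 sec.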
AMA1 RON2 block = AMA1-RON2 (P. falciparum) interaction inhibition. AID 720542. 360,000 tested, 0.2% active. Potency, µM (highest dose often 58.2 µM), for the others: top-dose activity change, negative = inhibition, most hits filed as inhibitors. AlphaScreen AMA1-biotinylated RON2 peptide binding;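 further: potency means the concentration at half of the fitted maximal effect; 0% = vehicle wells and -100% = peptide control; nearly all actives have a fitted effect of over 45% in size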
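AMA1 (3D7) with his tag at 25 nM final met compounds first, then biotinylated RON2 peptide at 25 nM; detection used donor plus acceptor beads, 10 µg/mL apiece, read by AlphaScreen after 30 min at room temperature.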
* hit, by the source's call; ? = inconclusive; nt = no result given; + = active, no number; ! = a repeat was not active; [ ] = another dose, or the depositor's remark. Sampled rows, rich in hits. Any-hit rate of the full collection: about 21%. Unless noted, the call rests on the fitted dose curve; in most records, active means well fitted curve in the direction sought with a large enough effect; inconclusive means small, poorly fitted or top-dose-only effect, or another doubt; inactive means no such curve, though single readings can be large; an effect the other way counts as inactive or inconclusive.

SMILES	CHX counter	Pf growth 96h	Shiga inhibitor	Pf growth 48h	HCV inh	AMA1 RON2 block
Cc1cccc(N/N=C/c2ccncc2)c1	34*	?	45*	?	?	-1%
O=C(COc1cccc(C(F)(F)F)c1)Nc1cccc(S(=O)(=O)NC2=NCCCCC2)c1	nt	nt	nt	nt	?	-10%
O=C(Nc1c(F)c(F)c(F)c(F)c1F)c1ccc(Br)o1	nt	nt	nt	nt	nt	-13%
CCCCCCCCCCCCOC1OC(CO)C(O)C(O)C1NC(C)=O (stereo not drawn)	5	29%	15	15%	-4%	-8%
O=C1/C(=C/c2cccs2)SC(=S)N1CC(=O)N1CCCCC1CCO (stereo not drawn)	15*	16%	18	-7%	-16%	-10%
COc1ccc(/C=C/C(=O)N2CCN(C)CC2)cc1S(=O)(=O)N1CCCCC1	-4	22%	-21	-2%	8%	9%
COc1ccc(-c2cc([C@H]3[C@H]4C=CC[C@@H](C)[C@@H]4C(=O)N3Cc3ccccc3)ccc2F)cc1OC	22*	?	61*	?	-24%	-20%
Cc1ccc(-c2noc(CCCc3ccccc3)n2)cc1	31*	nt	62*	17%	14%	48%
CC1CC=CC2C1C(=O)N(Cc1ccccc1)C2c1ccc2ccccc2c1C=Cc1ccccc1 (stereo not drawn)	6	nt	9	nt	nt	nt
CCC[C@H]1CN(Cc2cccnc2)C(=O)[C@@H]1CC(=O)Nc1ccc(Br)cc1	nt	nt	nt	nt	nt	-4%
Cc1ccc2cccc(NC(=S)NC(=O)c3ccn(C)n3)c2n1	-1	-29%	-7	?	32µM*	29%
O=C(O)/C=C/C(=O)OC1CC2CCC1C2 (stereo not drawn)	6	5%	-1	-2%	23%	1%
Cc1c(Cc2ccccc2)c(=O)oc2c(C)c(OCC(=O)N[C@@H](Cc3ccccc3)C(=O)O)ccc12	0	?	-5	11%	-1%	-10%
C[C@@H]1CC=C[C@H]2[C@H]1C(=O)N(Cc1ccccc1)[C@H]2c1ccc2ccccc2c1Br	-4	?	7	10µM*	?	-9%
O=C1/C(=C/c2ccco2)SC(=S)N1CCC(=O)N1CCCCC1CCO (stereo not drawn)	11*	?	16	?	2%	-1%
O=C1C2C(c3cccc(/C=C/c4ccccc4)c3)CC=CC2C(c2ccc(C(F)(F)F)cc2)N1Cc1ccccc1 (stereo not drawn)	17	9.3µM*	54*!	12µM*	-1%	18%
CCOC(=O)C1CCCN(C(=O)c2cc(F)ccc2C)CC1 (stereo not drawn)	nt	nt	nt	nt	nt	1%
O=C1/C(=C/c2ccc(Cl)cc2)SC(=S)N1CCC(=O)N1CCCCC1CCO (stereo not drawn)	-18	13µM*	7	-9%	?	-7%
O=C1/C(=C/c2ccc(F)cc2)SC(=S)N1CC(=O)N1CCCCC1c1cccnc1 (stereo not drawn)	-4	?	12	-4%	?	14%
O=C1/C(=C/c2ccccc2F)SC(=S)N1CC(=O)N1CCCCC1c1cccnc1 (stereo not drawn)	-4	15µM*	9	-7%	?	-9%
COc1ccc(-c2noc(CCCc3ccccc3)n2)cc1OC	12*	13%	21	14%	?	10%
Cc1nnc(N/N=C/c2ccc(-c3ccc(Br)cc3)o2)n1N	15	3.7µM*	62	?	?	88%
Cc1ccc2cccc(NC(=O)c3ccc(Br)o3)c2n1	3	-8%	9	-8%	10µM*	-12%
Cc1cccc(N/N=C/c2ccccc2O)c1	101*	?	98*	?	-12%	15%
COc1ccc(/C=C2\SC(=S)N(CCC(=O)N3CCCCC3CCO)C2=O)cc1 (stereo not drawn)	7	?	13	?	-16%	-12%
SMILES	CHX counter	Pf growth 96h	Shiga inhibitor	Pf growth 48h	HCV inh	AMA1 RON2 block
O=C(CN1CCN(S(=O)(=O)c2cccc(F)c2)CC1)Nc1ccnn1C1CCCC1	nt	?	nt	?	?	15%
O=C(CCSc1ccc(F)cc1)NNC(=O)c1ccccc1Cl	nt	0%	nt	-1%	7%	115%
Cc1nnc(N/N=C/c2ccc(Br)cc2)n1N	10.0*	15µM*	nt	81%	-15%	42%
CCCC/C=C/[C@H](C)[C@@](C)(COC(=O)c1ccc(Br)cc1)Cc1ccccc1	16	nt	4	nt	nt	nt
Cc1ccc(C(=O)Nc2ccccc2C(N)=O)o1	37*	nt	106*	73%	7%	12%
CC[C@@H]1CC=C[C@H]2[C@H]1C(=O)N(Cc1ccccc1)[C@H]2c1ccoc1	12*	?	58*	12µM*	-27%	14%
O=C1/C(=C/c2cccc(Cl)c2)SC(=S)N1CCC(=O)N1CCCCC1CCO (stereo not drawn)	15	?	26	?	-18%	-9%
O=C1/C(=C/c2ccccc2F)SC(=S)N1CCC(=O)N1CCCCC1CCO (stereo not drawn)	31*	?	12	?	?	-9%
O=C(Nc1ccccc1F)c1ccc(Br)o1	55*	14%	+!	54%	?	8%
CCC1CC=CC2C1C(=O)N(Cc1ccccc1)C2c1ccoc1 (stereo not drawn)	16	nt	13	nt	nt	nt
O=C(Nc1ccccc1C(=O)O)c1ccc(Br)o1	21*	31%	39*	2%	10%	7%
COc1cc(N)c(Cl)cc1C(=O)OCC(=O)N1c2ccccc2NC(=O)C1(C)C	nt	nt	nt	nt	-23%	40%
O=C1/C(=C/c2ccccc2)SC(=S)N1CCCC(=O)N1CCCCC1CCO (stereo not drawn)	4	7.4µM*	-3	?	?	-1%
Nn1c(SCC(=O)N2CCCC2=O)nnc1-c1cccs1	nt	13%	nt	16%	0%	0%
O=C(O)c1ccc(/C=N/O)cc1	-1	21%	3	36%	-7%	14%
Cc1cccc(C)c1NC(=O)C(c1ccccc1)N1CCN(C/C=C/c2ccccc2)CC1 (stereo not drawn)	nt	nt	nt	nt	nt	-3%
C[C@@H]1CC=C[C@H]2[C@H]1C(=O)N(Cc1ccccc1)[C@H]2c1ccc2ccccc2c1	-3	3.7µM*	-3	10µM*	17%[8.37 µM]	1%
O/N=C/c1ccc2ccccc2c1	21*	44%	56	30%	9%	16%
O=S(=O)(N/N=C/c1cccnc1)c1ccc(Cl)c(Cl)c1	-3	34%	8	30%	4%	0%
COc1ccc(/C=N/Nc2nnc(C)n2N)cc1OC(C)=O	12*	25%	13	nt	16%	1%
Cc1c(C)c2c(c(C)c1OC(=O)c1cccnc1)CC[C@@](C)(CCC[C@H](C)CCC[C@H](C)CCCC(C)C)O2	-4	12%	-12	5%	nt	nt
